# Test results published in PubChem BioAssay AID1619 (SRMLSC, 2009).
# Screen size: about 220,000 compounds; about 830 (0.38%) were called active. Not all results are given here. Potency and affinity values are given separately. Unmarked numbers belong to inactive results.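 How the source made its calls: active means compound inhibiting the enzyme by more than half at any dose during confirmatory dose-response retesting; inconclusive means strong single-dose inhibitors picked by rank but not retested; inactive means the rest.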
# Target: Leucine aminopeptidase (Plasmodium falciparum (isolate 3D7)) (UniProt Q8IL11)
# Sequence (Q8IL11 whole entry, looked up): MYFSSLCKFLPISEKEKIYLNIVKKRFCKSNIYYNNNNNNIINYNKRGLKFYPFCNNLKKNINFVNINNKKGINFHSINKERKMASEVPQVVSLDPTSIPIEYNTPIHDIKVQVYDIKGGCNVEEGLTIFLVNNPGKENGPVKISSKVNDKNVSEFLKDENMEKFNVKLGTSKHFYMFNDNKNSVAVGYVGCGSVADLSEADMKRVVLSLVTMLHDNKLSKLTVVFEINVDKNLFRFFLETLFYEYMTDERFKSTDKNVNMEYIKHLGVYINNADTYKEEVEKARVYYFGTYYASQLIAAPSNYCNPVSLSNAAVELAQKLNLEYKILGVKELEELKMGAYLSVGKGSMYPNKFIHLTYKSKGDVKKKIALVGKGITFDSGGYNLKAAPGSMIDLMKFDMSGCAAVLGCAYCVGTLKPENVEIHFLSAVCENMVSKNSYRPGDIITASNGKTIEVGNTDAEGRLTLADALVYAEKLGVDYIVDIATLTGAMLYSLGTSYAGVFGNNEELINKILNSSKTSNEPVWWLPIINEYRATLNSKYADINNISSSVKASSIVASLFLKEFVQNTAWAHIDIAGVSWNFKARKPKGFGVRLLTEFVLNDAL
# Test: P. falciparum M17LAP inhibitors, primary screen, biochemical, fluorogenic H-Leu-NHMec substrate, 1536-well (AID 1619);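 further: plate controls were full reaction with DMSO carrier for no effect and no enzyme background for full effect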
# Conditions: recombinant M17LAP, H-Leu-NHMec fluorogenic kinetic assay; at 30 µM; stronger effect = higher value
row,Compound,inhibition [%]
1,O=C(Cc1cn(Cc2cccc(Cl)c2)c2ccccc12)N1CCCCCC1,-20.4
2,O=c1c2c3c(sc2nc2sc(CN4CCCCC4)cn12)CCCC3,-6.38
3,N#Cc1c(NC(=O)c2ccccc2)sc2c1CCCCC2,21.1
4,N#Cc1c(NC(=O)CCC(=O)O)sc2c1CCCCC2,34.4
5,CC1CCc2sc(NC(=S)NC(=O)c3ccccc3)c(C#N)c2C1 (stereo not drawn),-12
6,CC(=O)Nc1sc2c(c1C#N)CCCCC2,-1.44
7,CC1CCc2c(sc(NC(=O)c3ccccc3C(=O)O)c2C#N)C1 (stereo not drawn),1.93
8,N#Cc1c(NC(=O)C2CCCO2)sc2c1CCCCC2 (stereo not drawn),-2.74
9,N#Cc1c(NC(=O)C2CCCO2)sc2c1CCCCCC2 (stereo not drawn),13.1
10,N#Cc1c(NC(=O)C2CC2)sc2c1CCCCC2,28.1
11,O=C(Nc1ccccc1NS(=O)(=O)c1ccc(F)cc1)C1CCC1,6.59
12,COc1ccc(-c2cn(-c3ccc(SC(F)F)cc3)c3[n+]2CCC3)cc1OC,-11.9
13,O=C(CCN1C(=O)c2ccccc2C1=O)Nc1cccnc1,11.6
14,N#Cc1c(-c2ccccc2)ccnc1N1CCOCC1,0.41
15,CCCCC(=O)NC(c1ccc(OC)c(OC)c1)c1c(O)ccc2ccccc12 (stereo not drawn),5.73
16,C=CCNC(=S)Nc1cccc(N)c1,2.22
17,Cc1cccc(NC(=O)Cn2nc([N+](=O)[O-])c(Br)c2C)n1,-0.63
18,CCCn1c(/N=C/c2c[nH]c3ccccc23)nc2ccccc21,0.08
19,CN(CCC#N)C(=O)COC(=O)/C=C/c1ccc2c(c1)OCO2,2.65
20,COc1ccc(C2=CC3=C(Br)C(=O)C(C)(OC(=O)C4CCCC4)C(=O)C3=CO2)cc1 (stereo not drawn),22.1
21,CCOC(=O)c1c(NC(=O)C2CC(Cl)=CCC2C(=O)O)sc2c1CC(C)(C)OC2 (stereo not drawn),42.4
22,CC(=O)Nc1sc2c(c1C#N)CCCC2,-9.07
23,CC1(C)Cc2c(sc(NC(=O)Cc3ccccc3)c2C#N)CO1,20.3
24,CC(=O)Nc1sc2c(c1C#N)CCC2,-2.63
25,Cc1sc(NC(=O)C2CCCO2)c(C#N)c1C (stereo not drawn),5.77
26,Cc1sc(NC(=O)C2CCCC2)c(C#N)c1C,3.61

row,Compound,inhibition [%]
1,Cn1nnnc1SCC(=O)Nc1cccc(S(=O)(=O)N2CCCC2)c1,-2.95
2,O=C(Nc1nnc(SCc2ccccc2F)s1)c1ccco1,8.78
3,Cc1ccc(NC(=O)Nc2cccc(Cl)c2)c(C(=O)O)c1,-7.94
4,COc1ccc(C)cc1NC(=O)CN1C(=O)c2ccccc2S1(=O)=O,11.2
5,CCC(C)NC(=O)c1ccccc1NC(=O)CN1C(=O)c2ccccc2S1(=O)=O (stereo not drawn),-2.81
6,COc1ccc(OC)c(NC(=O)CN2C(=O)c3ccccc3S2(=O)=O)c1,23.2
7,CCOC(=O)c1ccccc1NC(=O)CN1C(=O)c2ccccc2S1(=O)=O,-15.2
8,C/C(=N\NC(=O)c1cccc(S(=O)(=O)N2CCCC2)c1)c1cccs1,0.78
9,O=C(CN1CCN(c2ncc(C(F)(F)F)cc2Cl)CC1)NC(=O)NCc1ccccc1,-3.07
10,Cn1c2c(c(=O)n3ncnc13)CCCC2,-2.57
11,CCOc1ccc(NC(=O)CSc2nnc(CCNC(=O)c3ccc(OC)cc3)n2C)cc1,23.6
12,O=C(O)CCC(=O)Nc1ccc(OCC(=O)O)cc1,-3.01
13,CCn1nnnc1SCC(=O)Nc1ccc(OC)cc1,3.82
14,O=C(O)Cn1nnnc1SCC(=O)Nc1ccccc1F,18.7
15,Cc1ccc(NC(=O)COC(=O)c2cccnc2)cc1,25.2
16,CCn1c(CCNC(=O)c2ccc(OC)cc2)nnc1SCC(=O)Nc1ccccc1F,1.93
17,O=C(COC(=O)c1cccnc1)Nc1ccccc1,2.57
18,Cc1ccc(OCCCC(=O)Nc2ccc(Br)cc2)cc1,-1.62
19,Cc1ccccc1NC(=O)NCc1ccc2c(c1)OCO2,5.21
20,O=C(c1cnsn1)N1CCN(c2ccccn2)CC1,-4.02
21,Cc1nc(C(=O)O)nn1-c1ccc([N+](=O)[O-])cc1,0.22
22,COc1cccc([C@@H]2Oc3ccc(OC)cc3C(=O)[C@H]2OC(=O)N[C@H](C)C2CCCCC2)c1,-23.2
23,O=[N+]([O-])c1ccc2c(c1)/C(=N\O)c1ccccc1-2,2.49
24,CN1CCN(c2ccc(C(CC(N)=O)NC(=O)Cc3ccc(Br)cc3)cc2[N+](=O)[O-])CC1 (stereo not drawn),5.26
25,O=C(N/N=C\c1ccc2c(c1)OCO2)c1ccco1,26.4
26,CCn1nnnc1SCC(=O)Nc1ccc(OCc2ccccc2)cc1,4.99

row,Compound,inhibition [%]
1,Nn1cnnc1SCC(=O)Nc1ccc(C2CCCCC2)cc1,-2.76
2,CCCCOc1ccc(CC(=O)NCC(=O)O)cc1,4.31
3,CCOc1ccc(NC(=O)CCC(=O)O)cc1,18
4,CCCc1nnc(SCC(=O)Nc2ccc(OCC)cc2)n1N,30.4
5,CCOc1ccc(OCC)c(NC(=O)CSCC(=O)O)c1,2.8
6,O=C(CSCCO)Nc1ccc(C2CCCCC2)cc1,6.11
7,CCCCOc1ccc(C(=O)O)cc1,23.4
8,O=C(Nc1nc2ccsc2c(=O)s1)c1ccco1,2.03
9,COc1cc(/C=N/NC(=O)c2ccccc2Cl)ccc1Oc1ccc([N+](=O)[O-])cn1,3.71
10,COC(=O)c1ccccc1NC(=O)c1ccccc1N(C)S(=O)(=O)c1ccccc1,-2.99
11,CCN(C(=O)CCc1nc(-c2ccc(OC)cc2)no1)c1cc(OC)ccc1OC,-5.65
12,Cc1ccc(S(=O)(=O)N(C)CC(=O)OCC(=O)NC(c2ccccc2)c2ccccc2)cc1,11.4
13,Cc1ccc(-c2ccc(/C=N/NC(=O)c3ccccc3O)o2)cc1,3.44
14,COc1ccc(C(=O)Nc2nc3cc4c(cc3s2)OCCO4)c(OC)c1,-6.2
15,Cc1ccc(NC(=O)NCc2ccccn2)cc1,5.76
16,CC(C)(C)c1cc(CCC(=O)NNC(=O)c2ccco2)cc(C(C)(C)C)c1O,-5.01
17,CC(C)(C)c1cc(CCC(=O)NN)cc(C(C)(C)C)c1O,-14
18,COc1ccc(C(=O)NC(=S)NNC(=O)Cc2cccs2)cc1,41.2
19,CC(=O)NC(=S)NNC(=O)CCc1ccccc1,21.3
20,Cc1ccc(C(=O)NNC(=S)NC(=O)COc2ccccc2)cc1,16.5
21,COc1ccc(C(=O)NC(=S)NNC(=O)COc2ccccc2)cc1,1.34
22,O=C(CCc1ccccc1)NNC(=S)NC(=O)c1ccc(Cl)cc1,92.7
23,O=C(Cc1cccs1)NNC(=S)NC(=O)c1ccc(F)c(F)c1,7.14
24,CCOC(=O)N1CCC(N2C(=O)c3ccccc3C2Nc2ccc(S(=O)(=O)N3CCOCC3)cc2)CC1 (stereo not drawn),2.69
25,Cc1cccc(NC(=O)CCCn2cc([N+](=O)[O-])cn2)n1,-2.41
26,COc1ccc(OC)c(NC(=O)CSCC(=O)O)c1,6.02

row,Compound,inhibition [%]
1,Cc1cc(C(=O)CCC(=O)N2CCN(S(=O)(=O)c3cccs3)CC2)c(C)s1,0.37
2,CN1C[C@@H]2C[C@@H](c3cccn3-c3nccs3)N3CCC[C@@]23C1=O,-0.22
3,Cc1ccc(NC(=O)CN2CCCCCC2)cc1Br,9.91
4,Cc1cc(C(=O)CCl)c(C)n1-c1cccc(S(=O)(=O)N2CCOCC2)c1,1.27
5,Cc1cc(C(=O)COc2ccccc2[N+](=O)[O-])c(C)n1-c1cccc(S(=O)(=O)N2CCOCC2)c1,2.08
6,CCSC1=C(C#N)C(c2ccccc2Cl)C(C(=O)c2cccs2)C(O)(C(F)(F)F)N1 (stereo not drawn),-2.94
7,CC(Sc1ccc2c(c1)OCCO2)C(=O)Nc1ccc2c(c1)OCO2 (stereo not drawn),31.4
8,O=C(CSc1ccc2c(c1)OCCO2)Nc1ncc(Cl)cc1Cl,33.8
9,CCCNC(=O)NC(=O)CSc1ccc2c(c1)OCCO2,-3.31
10,CC(Sc1ccc2c(c1)OCCO2)C(=O)Nc1ccc(N2CCOCC2)cc1 (stereo not drawn),-0.69
11,CCOc1cc(S(=O)(=O)Nc2ccccc2CC)ccc1Cl,8.77
12,O=C(CSc1nnc(NC2CCCCC2)s1)NCc1ccco1,1.38
13,Cc1nnc(SCC(=O)NN2C(=O)NC3(CCCCC3)C2=O)s1,0.53
14,Nc1nnc(SCC(=O)NN2C(=O)NC3(CCCCC3)C2=O)s1,28
15,O=C(CSc1nnc(NC2CCCCC2)s1)NC1CCS(=O)(=O)C1 (stereo not drawn),11.6
16,Cn1nc(C(=O)NNc2c(F)c(F)cc(F)c2F)c2ccccc2c1=O,10.2
17,Cc1ccccc1Nc1nc(N)nc(CSc2nnnn2-c2ccccc2)n1,2.91
18,CCCCn1nc(C(=O)Nc2cc(S(=O)(=O)N(C)C)ccc2C)c2ccccc2c1=O,0.9
19,CCCN(c1ccc(C(=O)OC)cc1)S(=O)(=O)c1ccccc1,-1.32
20,CCc1ccc(Nc2nnc(SCC(=O)Nc3ccc(C(=O)O)cc3)s2)cc1,33
21,Cc1cccc(Nc2nnc(SCC(=O)Nc3cccc(S(=O)(=O)N4CCCCC4)c3)s2)c1,33.5
22,O=C(CSc1nnc(NC(=O)CN2CCOCC2)s1)Nc1ccccc1,27.4
23,Cc1cccc(NC(=O)CSc2nnc(NC(=O)CN3CCCCC3)s2)c1,52.7
24,CC(=O)c1ccc(NC(=O)CSc2nnc(NC(=O)CN3CCOCC3)s2)cc1,28.4
25,Cc1cccc(C)c1NC(=O)CSc1nnc(NC(=O)CN2CCOCC2)s1,24.1
